# The supplement of paper PMC8728848
# The sample as a whole holds a higher share of the strongest signals than the screen did.
# B1: Als3-41 (Candida albicans) (protein)
# chain: KTITGVFNSFNSLTWSNAATYNYKGPGTPTWNAVLGWSLDGTSASPGDTFTLNMPCVFKFTTSQTSVDLTAHGVKYATCQFQAGEEFMTFSTLTCTVSNTLTPSIKALGTVTLPLAFNVGGTGSSVDLEDSKCFTAGTNTVTFNDGGKKISINVDFERSNVDPKGYLTDSRVIPSLNKVSTLFVAPQCANGYTSGTMGFANTYGDVQIDCSNIHVGITKGLNDWNYPVSSESFSYTKTCSSNGIFITYKNVPAGYRPFVDAYISATDVNSYTLSYANEYTCAGGYWQRAPFTLRWTGYRNSDAGSNGIVIVATTRTVTDSTTAVTTLPFDPNRDKTKTIEILKPIPTTTITTSYVGVTTSYLTKTAPIGETATVIVD
# How the values were obtained:
# Assay in all cases: glycan array binding signal (z-score within array); higher = stronger binding
# Conditions in all cases: glycan notation: IUPAC condensed, linker removed
# [1] = target: GlcNAc(b1-3)Gal(b1-4)GlcNAc(b1-3)Gal(b1-4)GlcNAc(b1-3)Gal(b1-4)GlcNAc(b1-2)Man(a1-3)[GlcNAc(b1-3)Gal(b1-4)GlcNAc(b1-3)Gal(b1-4)GlcNAc(b1-3)Gal(b1-4)GlcNAc(b1-2)Man(a1-6)]Man(b1-4)GlcNAc(b1-4)[Fuc(a1-6)]GlcNAc
# In short: (§1)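 Arrays were curated from the Consortium for Functional Glycomics database, 3228 in total, and kept only where the protein sequence was available. Binding is expressed as a within-array Z-score. This score was averaged across arrays of the same protein sequence at different concentrations or buffers and across linkers, and negative values can be read as non-binding.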
# GlcNAc(b1-3)Man = target: GlcNAc(b1-3)Man
# In short: as §1
# GlcNAc(b1-4)GlcNAc = target: GlcNAc(b1-4)GlcNAc
# In short: as §1
# Kdn(a2-3)Gal(b1-4)GlcNAc = target: Kdn(a2-3)Gal(b1-4)GlcNAc
# In short: as §1
# [2] = target: Man(a1-2)Man(a1-6)[Man(a1-3)]Man(a1-6)[Man(a1-2)Man(a1-2)Man(a1-3)]Man(b1-4)GlcNAc(b1-4)GlcNAc
# In short: as §1
# Neu5Ac(a2-3)Gal = target: Neu5Ac(a2-3)Gal
# In short: as §1
# [3] = target: Neu5Ac(a2-3)Gal(b1-3)GalNAc(b1-4)[Neu5Ac(a2-3)]Gal(b1-4)Glc
# In short: as §1
# [4] = target: Neu5Ac(a2-3)Gal(b1-4)GlcNAc(b1-2)Man
# In short: as §1
# [5] = target: Neu5Ac(a2-3)Gal(b1-4)GlcNAc(b1-2)Man(a1-3)[Neu5Ac(a2-3)Gal(b1-4)GlcNAc(b1-2)Man(a1-6)]Man(b1-4)GlcNAc(b1-4)[Fuc(a1-6)]GlcNAc
# In short: as §1
# [6] = target: Neu5Ac(a2-3)Gal(b1-4)GlcNAc(b1-3)Gal(b1-4)GlcNAc(b1-3)Gal(b1-4)GlcNAc(b1-2)Man(a1-3)[Neu5Ac(a2-3)Gal(b1-4)GlcNAc(b1-3)Gal(b1-4)GlcNAc(b1-3)Gal(b1-4)GlcNAc(b1-2)Man(a1-6)]GalNAc
# In short: as §1
# [7] = target: Neu5Ac(a2-3)GalNAc(b1-4)GlcNAc
# In short: as §1
# [8] = target: Neu5Ac(a2-6)Gal(b1-4)GlcNAc(b1-2)Man(a1-3)Man(b1-4)GlcNAc(b1-4)GlcNAc
# In short: as §1
# [9] = target: Neu5Ac(a2-6)Gal(b1-4)GlcNAc(b1-2)Man(a1-3)[Man(a1-6)]Man(b1-4)GlcNAc(b1-4)GlcNAc
# In short: as §1
# [10] = target: Neu5Ac(a2-8)Neu5Ac(a2-3)[Gal(b1-3)GalNAc(b1-4)]Gal(b1-4)Glc
# In short: as §1
# [11] = target: Neu5Gc(a2-8)Neu5Gc(a2-6)Gal(b1-4)GlcNAc
# In short: as §1
binder,measurement,setting,value
B1,glycan array binding signal (z-score),[1],1.72
same,glycan array binding signal (z-score),GlcNAc(b1-3)Man,0.501
same,glycan array binding signal (z-score),GlcNAc(b1-4)GlcNAc,1.79
same,glycan array binding signal (z-score),Kdn(a2-3)Gal(b1-4)GlcNAc,-0.355
same,glycan array binding signal (z-score),[2],-0.239
same,glycan array binding signal (z-score),Neu5Ac(a2-3)Gal,-0.322
same,glycan array binding signal (z-score),[3],-0.31
same,glycan array binding signal (z-score),[4],0.213
same,glycan array binding signal (z-score),[5],-0.35
same,glycan array binding signal (z-score),[6],6.54
same,glycan array binding signal (z-score),[7],-0.224
same,glycan array binding signal (z-score),[8],-0.296
same,glycan array binding signal (z-score),[9],-0.268
same,glycan array binding signal (z-score),[10],-0.006
same,glycan array binding signal (z-score),[11],-0.217
